According to PubChem BioAssay (NCI):
Values joined by “and” are separate entries in the source; they are usually repeats but may differ in a detail not shown here. Equal entries are not always repeated. About 83,000 compounds went through this panel and 20% of them were active in at least one assay; those are over-represented in the sample as a whole.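 Note: values are percent growth. 100 is the growth of untreated cells, values between 100 and 0 indicate rising inhibition; between -100 and 0 indicates cell death.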 Active and inactive are the calls of the source. How the source made its calls: active means growth percent below 10; inactive means the rest.

Experiments:
Assay in all cases: NCI-60 one-dose screen, 48 h (100 = growth as untreated, 0 = no growth, -100 = all killed)
MOLT-4 leukemia = settings: 10 µM
SR leukemia = settings: 10 µM
RPMI-8226 leukemia = settings: 10 µM
OVCAR-8 ovarian = settings: 10 µM
OVCAR-5 ovarian = settings: 10 µM
SK-OV-3 ovarian = settings: 10 µM
OVCAR-3 ovarian = settings: 10 µM
HS 578T breast = settings: 10 µM
NCI/ADR-RES ovarian = settings: 10 µM
T-47D breast = settings: 10 µM
BT-549 breast = settings: 10 µM
MDA-MB-435 melanoma = settings: 10 µM
SW-620 colon = settings: 10 µM
MCF7 breast = test system: MCF7 breast
HCT-116 colon = settings: 10 µM
HCC-2998 colon = settings: 10 µM
KM12 colon = settings: 10 µM
OVCAR-4 ovarian = settings: 10 µM
IGROV1 ovarian = settings: 10 µM

Measured: growth

O=C(CBr)Nc1ccccc1
inactive: MOLT-4 leukemia 42.6% | SR leukemia 48.1% | RPMI-8226 leukemia 100% | OVCAR-8 ovarian 98% | OVCAR-5 ovarian 128% | SK-OV-3 ovarian 113% | OVCAR-3 ovarian 98.3% | HS 578T breast 99.9% | NCI/ADR-RES ovarian 103% | T-47D breast 92.6% | BT-549 breast 87% | MDA-MB-435 melanoma 102% | SW-620 colon 59.9% | MCF7 breast; 10 µM unless noted 68.6% | HCT-116 colon 84.7% | HCC-2998 colon 105% | KM12 colon 102%

O=[N+]([O-])/C=C\c1ccc2c(c1)OCO2
active: MDA-MB-435 melanoma -14.8% | MCF7 breast; 10 µM unless noted -10.9% | HCT-116 colon -20%
inactive: MOLT-4 leukemia 75.9% | SR leukemia 34.4% | RPMI-8226 leukemia 10.2% | OVCAR-8 ovarian 89.9% | OVCAR-5 ovarian 91.5% | SK-OV-3 ovarian 101% | OVCAR-3 ovarian 85.7% | HS 578T breast 87.4% | NCI/ADR-RES ovarian 98.5% | T-47D breast 75.3% | BT-549 breast 91.7% | SW-620 colon 43.2% | HCC-2998 colon 52.6% | KM12 colon 38.3%

NC(=O)c1cc([N+](=O)[O-])c(Cl)c([N+](=O)[O-])c1
active: MOLT-4 leukemia -13.3% | SR leukemia -3.5% | RPMI-8226 leukemia -10.4% | OVCAR-3 ovarian -41.1% | SW-620 colon -85.2% | HCT-116 colon -79.3%
inactive: OVCAR-8 ovarian 85.1% | OVCAR-5 ovarian 111% | OVCAR-4 ovarian 71.8% | SK-OV-3 ovarian 104% | HS 578T breast 106% | NCI/ADR-RES ovarian 111% | T-47D breast 27.5% | BT-549 breast 113% | MDA-MB-435 melanoma 109% | MCF7 breast; 10 µM unless noted 22.3% | HCC-2998 colon 109% | KM12 colon 91.6%

O=c1[nH]c2ccccc2n1C1CCN(CCCC(c2ccc(F)cc2)c2ccc(F)cc2)CC1
-74.2% (active) and 39.5% (inactive): OVCAR-3 ovarian
inactive: OVCAR-8 ovarian 44.3% | OVCAR-5 ovarian 38.3% | OVCAR-4 ovarian 55.6% and 70.2% | SK-OV-3 ovarian 85.8% and 78.4% | NCI/ADR-RES ovarian 48.3% and 23.7% | T-47D breast 55.7% and 10.2% | BT-549 breast 35.8% and 18.5%
active: SR leukemia -50.8% and -35.4% | HCT-116 colon -68.6% and -39.9% | HCC-2998 colon 7.86% and -80.1%
-0.627% (active) and 25.7% (inactive): KM12 colon
-81% (active) and 19% (inactive): MDA-MB-435 melanoma
11.2% (inactive) and 0.602% (active): RPMI-8226 leukemia
65% (inactive) and 6.06% (active): MCF7 breast; 10 µM unless noted
55.2% (inactive) and -34.7% (active): HS 578T breast
-21.1% (active) and 19.2% (inactive): SW-620 colon
-34% (active) and 15.3% (inactive): MOLT-4 leukemia

NC(Cc1ccccc1)c1ccccc1 (stereo not drawn)
inactive: MOLT-4 leukemia 116% and 94.2% | SR leukemia 99.9% and 93.7% | RPMI-8226 leukemia 111% and 100% | OVCAR-8 ovarian 104% and 108% | OVCAR-5 ovarian 98.5% and 96.1% | SK-OV-3 ovarian 101% and 103% | IGROV1 ovarian 107% and 101% | OVCAR-3 ovarian 112% and 118% | HS 578T breast 98.9% and 119% | NCI/ADR-RES ovarian 106% and 102% | T-47D breast 95.7% and 101% | BT-549 breast 91.1% and 89.4% | MDA-MB-435 melanoma 106% and 102% | SW-620 colon 112% and 104% | MCF7 breast; 10 µM unless noted 97.5% and 97% | HCT-116 colon 99.7% and 98.4% | HCC-2998 colon 105% and 102% | KM12 colon 104% and 110%

[Cl][Sn]([c]1ccccc1)([c]1ccccc1)[c]1ccccc1
active: MOLT-4 leukemia -7.21% | SR leukemia -21% | RPMI-8226 leukemia -28% | OVCAR-8 ovarian -74.5% | OVCAR-5 ovarian -84.1% | OVCAR-4 ovarian -88.9% | SK-OV-3 ovarian -97.3% | OVCAR-3 ovarian -94.2% | HS 578T breast 0.581% | NCI/ADR-RES ovarian -37.7% | BT-549 breast -83.1% | MDA-MB-435 melanoma -83.9% | SW-620 colon -56.2% | MCF7 breast; 10 µM unless noted -81.1% | HCT-116 colon -97.3% | HCC-2998 colon -83.9% | KM12 colon -71.3%

O=C(O)c1cc(Cc2ccc(O)c(C(=O)O)c2)ccc1O (tested in a mixture with another compound)
active: RPMI-8226 leukemia -5.46% | IGROV1 ovarian -81.4%
inactive: MOLT-4 leukemia 54.3% | SR leukemia 80.4% | OVCAR-8 ovarian 68.1% | OVCAR-5 ovarian 65.1% | SK-OV-3 ovarian 95.4% | OVCAR-3 ovarian 70.4% | HS 578T breast 72.6% | NCI/ADR-RES ovarian 75.7% | T-47D breast 53.1% | BT-549 breast 73.8% | MDA-MB-435 melanoma 72.7% | SW-620 colon 64.6% | MCF7 breast; 10 µM unless noted 46.4% | HCT-116 colon 45.1% | HCC-2998 colon 53.9% | KM12 colon 65.9%

C=NCC#N
inactive: MOLT-4 leukemia 94.6% and 107% | SR leukemia 83.8% and 108% | RPMI-8226 leukemia 92.4% and 115% | OVCAR-8 ovarian 104% and 108% | OVCAR-5 ovarian 98.8% and 93.5% | OVCAR-4 ovarian 114% and 108% | SK-OV-3 ovarian 113% and 96.6% | OVCAR-3 ovarian 105% and 119% | HS 578T breast 124% | NCI/ADR-RES ovarian 102% and 107% | T-47D breast 98.8% and 93.6% | BT-549 breast 103% and 89.3% | MDA-MB-435 melanoma 100% and 113% | SW-620 colon 100% and 115% | MCF7 breast; 10 µM unless noted 109% and 92.1% | HCT-116 colon 98.2% and 107% | HCC-2998 colon 100% and 125% | KM12 colon 99.4% and 109%

O=[P+](O)c1ccccc1
inactive: MOLT-4 leukemia 107% | SR leukemia 102% | RPMI-8226 leukemia 98.6% | OVCAR-8 ovarian 99.9% | OVCAR-5 ovarian 108% | SK-OV-3 ovarian 101% | OVCAR-3 ovarian 109% | HS 578T breast 106% | NCI/ADR-RES ovarian 106% | T-47D breast 99.9% | BT-549 breast 104% | MDA-MB-435 melanoma 118% | SW-620 colon 106% | MCF7 breast; 10 µM unless noted 95.9% | HCT-116 colon 100% | KM12 colon 107%

COc1ccccc1[As]=[As]c1ccccc1OC (stereo not drawn)
active: MOLT-4 leukemia -9.7% | SR leukemia -2.26% | RPMI-8226 leukemia -15.1% | OVCAR-8 ovarian -83.1% | OVCAR-5 ovarian -93.2% | SK-OV-3 ovarian -99.7% | OVCAR-3 ovarian -93.3% | HS 578T breast -11.6% | NCI/ADR-RES ovarian -72% | T-47D breast -47.2% | BT-549 breast -91.9% | MDA-MB-435 melanoma -73.2% | SW-620 colon -66.3% | MCF7 breast; 10 µM unless noted -38.3% | HCT-116 colon -71.3% | HCC-2998 colon -98.2% | KM12 colon -81.8%

COc1ccc2c(ccc3oc([N+](=O)[O-])cc32)c1
inactive: RPMI-8226 leukemia 12.1% | OVCAR-4 ovarian 28.9% | T-47D breast 15.3%
active: MOLT-4 leukemia -19% | SR leukemia -9.5% | OVCAR-8 ovarian 0.0755% | OVCAR-5 ovarian 9.85% | SK-OV-3 ovarian -12.6% | OVCAR-3 ovarian -13.9% | HS 578T breast -7.73% | NCI/ADR-RES ovarian 2.89% | BT-549 breast -35.1% | MDA-MB-435 melanoma -77% | SW-620 colon 7.19% | MCF7 breast; 10 µM unless noted 6.64% | HCT-116 colon 4.98% | HCC-2998 colon -59.3% | KM12 colon -5.99%

COc1cc2c(c(OC)c1OC)-c1ccc(O)c(=O)cc1[C@@H](NC(C)=O)CC2
active: OVCAR-3 ovarian 3.49% | MCF7 breast; 10 µM 7.81% | MCF7 breast; 100 µM -47.9%
inactive: MOLT-4 leukemia 46.6% | SR leukemia 30.1% | RPMI-8226 leukemia 40.9% | OVCAR-8 ovarian 36.7% | OVCAR-5 ovarian 70.1% | SK-OV-3 ovarian 66.9% | IGROV1 ovarian 51.9% | NCI/ADR-RES ovarian 74.3% | T-47D breast 18.4% | BT-549 breast 59.9% | MDA-MB-435 melanoma 45.6% | SW-620 colon 50.2% | HCT-116 colon 26.1% | HCC-2998 colon 66.9% | KM12 colon 57.4%

O=[N+]([O-])c1ccc(Br)c([N+](=O)[O-])c1
inactive: MOLT-4 leukemia 68.4% | SR leukemia 21.8% | RPMI-8226 leukemia 102% | OVCAR-8 ovarian 91.9% | OVCAR-5 ovarian 108% | OVCAR-4 ovarian 103% | SK-OV-3 ovarian 113% | OVCAR-3 ovarian 87.8% | HS 578T breast 105% | NCI/ADR-RES ovarian 99% | T-47D breast 54.4% | BT-549 breast 104% | MDA-MB-435 melanoma 102% | SW-620 colon 44.4% | MCF7 breast; 10 µM unless noted 52.5% | HCT-116 colon 32.3% | HCC-2998 colon 96.2% | KM12 colon 53.6%
